Compound activity: PubChem BioAssay, National Center for Advancing Translational Sciences (NCATS)
IL1B secr inh: inhibitors of inflammasome signaling (IL-1 beta secretion) | AID 743279 | THP-1 LPS/ATP IL-1B secretion, AlphaLISA, 16 h; active compounds read low | activity change, % at 57.5 µM | 360,000 tested, 4.7% active; in the data active = activity change below about -50%; inconclusive = mostly about -30% to -49%
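Secreted IL-1B measured by AlphaLISA bead assay after 16 h compound exposure of THP-1 cells; compounds (final up to 57.5 uM) added 1 h before LPS (250 ng/mL) and ATP (1.25 mM) stimulation; lower signal means less secretion.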
HT1080 IDH1KD tx: HT-1080 IDH1 knockdown cell toxicity (counter line); 360,000 tested, 2% active; Potency, µM (titrated, usually from 46.1 µM), most hits filed as cytotoxic; HT-1080 IDH1 knockdown viability, ATP luminescence, 48 h
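Luminescent ATP read-out (CellTiter-Glo, 10 min at room temperature) after 48 h compound exposure at 37 °C gave viability of IDH1-knockdown HT-1080 cells. Activity was normalised to DMSO and cell-free wells, then fitted as concentration-response curves.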
KB-3-1 cytotox: KB-3-1 parental cell cytotoxicity. KB-3-1 viability, CellTiter-Glo ATP luminescence, 72 h. Potency, µM (titrated, usually from 46.1 µM), usual class: cytotoxic. 400,000 tested, 1.4% active. AID 1347075; also: nearly all actives have a fitted effect of over 60% in size
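Parental KB-3-1 viability, qHTS format: 72 h compound exposure, 37 °C; CellTiter-Glo; media-only wells and DMSO plates as controls; concentration-effect fits on corrected data.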
KB-V1 MDR tox: kills drug-selected multidrug resistant KB-V1 cells; KB-V1 MDR cells viability, CellTiter-Glo, 72 h; Potency, µM (top dose mostly 46.1 µM), most hits filed as cytotoxic; 400,000 tested, 3.4% active; AID 1347076; also: nearly all actives have a fitted effect of over 60% in size
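Luminescent ATP read-out (CellTiter-Glo, 10 min) measures survival of drug-selected KB-V1 MDR cells after 72 h, 37 degrees C compound exposure. Medium: phenol-red-free DMEM, 10% FBS. Values from fitted concentration-response curves.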
HT1080NT lethal: kills 2HG-producing HT-1080-NT fibrosarcoma cells | HT-1080-NT fibrosarcoma viability, CellTiter-Glo ATP luminescence, 48 h | Potency, µM (titrated, usually from 46.1 µM), usual class: cytotoxic | 360,000 tested, 1.6% active | AID 686970;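 also: NT is the 2HG producing partner of a matched IDH1 knockdown line; nearly all actives have a fitted effect of over 55% in size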
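A 48-hour cytotoxicity screen used HT-1080-NT cells plated 2 hours before compound delivery. ATP-based CellTiter-Glo luminescence measured viability, normalized to DMSO and no-cell controls.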
Numbers stand for hits; ! = not active in a repeat. In the library only some 8.8% were active in any assay of this set; here they are far more common. Unless noted, calls follow the shape of the dose curve; as a rule, active = well fitted curve in the direction sought with a large enough effect; inconclusive = small, poorly fitted or top-dose-only effect, or another doubt; inactive = no such curve, though single readings can be large; an effect the other way counts as inactive or inconclusive.

For O=C(CN1C(=O)NC(c2ccc(F)cc2)C1=O)NC1CCCCC1 (stereo not given) the results were IL1B secr inh inactive, HT1080 IDH1KD tx inactive, KB-3-1 cytotox inactive, KB-V1 MDR tox inactive and HT1080NT lethal inactive.
`CSc1nsc(SCC(=O)Nc2cccc(NC(C)=O)c2)n1` gave IL1B secr inh inactive, HT1080 IDH1KD tx inactive, KB-3-1 cytotox inactive, KB-V1 MDR tox inactive and HT1080NT lethal inactive.
`Cc1ccc[n+](/C(C(=S)NCc2ccco2)=C(/[O-])c2ccccc2Cl)c1` gave IL1B secr inh inactive, HT1080 IDH1KD tx inactive, KB-3-1 cytotox inconclusive, KB-V1 MDR tox inactive and HT1080NT lethal inactive.
For COc1cccc(CNC(=O)c2ccc(C)c(S(=O)(=O)N3CCCCC3)c2)c1 the results were IL1B secr inh -58, HT1080 IDH1KD tx inactive, KB-3-1 cytotox inactive, KB-V1 MDR tox inconclusive and HT1080NT lethal inactive.
For Cc1cc(-c2ccc(S(=O)(=O)N(C)c3ccc(C)c(C)c3)s2)on1 the results were IL1B secr inh inactive, HT1080 IDH1KD tx inconclusive, KB-3-1 cytotox 13µM, KB-V1 MDR tox 7.3µM and HT1080NT lethal inconclusive.
CCOc1ccc(Oc2nc(NCC(C)C)nc(N3CCOCC3)n2)nn1 was read as KB-3-1 cytotox inactive and KB-V1 MDR tox inactive.
Screening COc1ccc(OC)c(-c2noc(N3CCN(c4cc(C)ccc4C)CC3)n2)c1 returned KB-3-1 cytotox inactive and KB-V1 MDR tox inactive.
For CN(C)S(=O)(=O)c1ccc(C(=O)NCc2nnc(SCC(=O)Nc3ccc(F)cc3)n2-c2ccc(F)cc2)cc1 the results were IL1B secr inh inactive, HT1080 IDH1KD tx inactive, KB-3-1 cytotox inactive, KB-V1 MDR tox inactive and HT1080NT lethal inactive.
For CCCCC[C@@H](C)N1C[C@@H](COCc2ccccc2)Oc2cc(N3CCC[C@@H]3CO)ccc2S1(=O)=O the results were IL1B secr inh inactive, HT1080 IDH1KD tx inconclusive, KB-3-1 cytotox inconclusive, KB-V1 MDR tox 16µM and HT1080NT lethal inconclusive.
Screening COc1ccc2cc(C(=O)NCc3ccccc3CN3CCCC3)ccc2c1 returned IL1B secr inh -67.7, HT1080 IDH1KD tx inactive, KB-3-1 cytotox inconclusive, KB-V1 MDR tox inactive and HT1080NT lethal inactive.
Screening O=C(COC(=O)c1c2c(nc3ccccc13)CCN(Cc1ccccc1)C2)Nc1c(F)cccc1F returned IL1B secr inh inactive, HT1080 IDH1KD tx inactive, KB-3-1 cytotox inactive, KB-V1 MDR tox 18µM and HT1080NT lethal inactive.
Screening CCOC(=O)c1cccc(NC(=O)c2ncoc2-c2ccco2)c1 returned KB-3-1 cytotox inactive and KB-V1 MDR tox inactive.
`Cc1ccc(O)c(C(=O)C=Cc2ccccc2)c1` gave IL1B secr inh -101, HT1080 IDH1KD tx inconclusive, KB-3-1 cytotox inconclusive, KB-V1 MDR tox inconclusive and HT1080NT lethal inconclusive.
`O=C(Nc1ccc(Cl)cc1)c1ccc(OCC2CCCO2)cc1` (stereo not given) gave IL1B secr inh inactive, HT1080 IDH1KD tx inactive, KB-3-1 cytotox inconclusive, KB-V1 MDR tox 13µM and HT1080NT lethal inactive.
Screening COc1cc(S(=O)(=O)N2CCCC3(CCCCC3)C2)ccc1-n1cnnn1 returned IL1B secr inh inactive, HT1080 IDH1KD tx inactive, KB-3-1 cytotox inactive, KB-V1 MDR tox 21µM and HT1080NT lethal inactive.
COc1ccc(-c2cnc3c(NC=O)cc(-c4ccccc4)cn23)cc1OC was read as IL1B secr inh inactive, HT1080 IDH1KD tx inconclusive, KB-3-1 cytotox 1.2µM, KB-V1 MDR tox 1.6µM and HT1080NT lethal inconclusive.
For CC(C)CC(N)c1csc(NC(=O)Nc2ccccc2-c2ccccc2)n1 (stereo not given) the results were IL1B secr inh inconclusive, HT1080 IDH1KD tx inactive, KB-3-1 cytotox inactive, KB-V1 MDR tox inconclusive and HT1080NT lethal inconclusive.
Cc1ccc(C)n1-c1ccc(C(=O)/C=C/N(C)C)cc1 was read as IL1B secr inh -86.6, HT1080 IDH1KD tx inconclusive, KB-3-1 cytotox inactive, KB-V1 MDR tox inactive and HT1080NT lethal inconclusive.
`NC(Cc1ccc(C(F)(F)F)cc1)c1csc(NC(=O)Nc2ccccc2)n1` (stereo not given) gave IL1B secr inh inactive, HT1080 IDH1KD tx 16.4µM, KB-3-1 cytotox inactive, KB-V1 MDR tox inactive and HT1080NT lethal inconclusive.
CC(C)Cc1nc2sc3c(NCc4ccco4)ncnc3c2c2c1COC(C)(C)C2 was read as IL1B secr inh inactive, HT1080 IDH1KD tx inactive, KB-3-1 cytotox inactive, KB-V1 MDR tox inactive and HT1080NT lethal inactive.
COc1ccc(C(=O)C2CCN(C(=O)Nc3ccc(C)cc3)CC2)cc1 was read as IL1B secr inh inactive, HT1080 IDH1KD tx inactive, KB-3-1 cytotox inactive, KB-V1 MDR tox inconclusive and HT1080NT lethal inactive.
Screening COc1cccc(C(=O)OC(C)C(=O)NCC2CCCCC2)c1 (stereo not given) returned IL1B secr inh inactive, HT1080 IDH1KD tx inactive, KB-3-1 cytotox inactive, KB-V1 MDR tox inactive and HT1080NT lethal inactive.
For Cc1cc(C(=O)Cn2cnc3ccc(Cl)cc3c2=O)c(C)n1C1CC1 the results were IL1B secr inh inactive, HT1080 IDH1KD tx inactive, KB-3-1 cytotox inactive, KB-V1 MDR tox inactive and HT1080NT lethal inactive.
`Cc1cn(C2CCCCC2)c(=O)[nH]c1=O` gave IL1B secr inh inactive, HT1080 IDH1KD tx inactive and HT1080NT lethal inactive.
Cc1cc(C(=O)C(C)OC(=O)c2ccc(NC(=O)CC#N)cc2)c(C)n1-c1ccccc1 (stereo not given) was read as IL1B secr inh -56.4, HT1080 IDH1KD tx inactive, KB-3-1 cytotox inactive, KB-V1 MDR tox inactive and HT1080NT lethal inconclusive.
`O=C(NCC1CCCO1)C1CC(=O)N(c2ccccc2)C1` (stereo not given) gave IL1B secr inh inactive, HT1080 IDH1KD tx inactive, KB-3-1 cytotox inactive, KB-V1 MDR tox inactive and HT1080NT lethal inactive.
`F[B-](F)(F)c1cc2ccccc2s1` gave IL1B secr inh -70.2, HT1080 IDH1KD tx inactive, KB-3-1 cytotox inconclusive, KB-V1 MDR tox inactive and HT1080NT lethal inactive.
For O=C(N/N=C/c1ccccc1Cl)c1[nH]c2ccc(Br)cc2c1-c1ccccc1 the results were IL1B secr inh inactive, HT1080 IDH1KD tx 0.46µM, KB-3-1 cytotox inconclusive, KB-V1 MDR tox 5.8µM and HT1080NT lethal 0.52µM.
Screening CSc1nc(N)nc(SCC(=O)Nc2ccc(Cl)cc2)c1C#N returned IL1B secr inh -78, HT1080 IDH1KD tx inconclusive, KB-3-1 cytotox inconclusive, KB-V1 MDR tox inactive and HT1080NT lethal inconclusive.
Screening COc1ccc(C(OC(=O)c2c(C)noc2C)C(=O)NC2CCCC2)cc1 (stereo not given) returned IL1B secr inh inactive, HT1080 IDH1KD tx inactive, KB-3-1 cytotox inactive, KB-V1 MDR tox 5.2µM and HT1080NT lethal inactive.
For O=c1oc2ccccc2c(NC(c2ccccc2)c2ccccc2)c1[N+](=O)[O-] the results were IL1B secr inh inactive, HT1080 IDH1KD tx inactive, KB-3-1 cytotox inactive, KB-V1 MDR tox inactive and HT1080NT lethal inactive.
